Activity calls are given as the source filed them. Entries that show only a call come without a potency. The call rests on the fitted dose curve; in most records, active means well fitted inhibition curve with a large enough effect; inconclusive means small, poorly fitted or top-dose-only effect; inactive means flat fitted curve, though single readings scatter.

Sequence of DNA polymerase III PolC-type (Bacillus subtilis (strain 168)) (P13267 whole entry, looked up): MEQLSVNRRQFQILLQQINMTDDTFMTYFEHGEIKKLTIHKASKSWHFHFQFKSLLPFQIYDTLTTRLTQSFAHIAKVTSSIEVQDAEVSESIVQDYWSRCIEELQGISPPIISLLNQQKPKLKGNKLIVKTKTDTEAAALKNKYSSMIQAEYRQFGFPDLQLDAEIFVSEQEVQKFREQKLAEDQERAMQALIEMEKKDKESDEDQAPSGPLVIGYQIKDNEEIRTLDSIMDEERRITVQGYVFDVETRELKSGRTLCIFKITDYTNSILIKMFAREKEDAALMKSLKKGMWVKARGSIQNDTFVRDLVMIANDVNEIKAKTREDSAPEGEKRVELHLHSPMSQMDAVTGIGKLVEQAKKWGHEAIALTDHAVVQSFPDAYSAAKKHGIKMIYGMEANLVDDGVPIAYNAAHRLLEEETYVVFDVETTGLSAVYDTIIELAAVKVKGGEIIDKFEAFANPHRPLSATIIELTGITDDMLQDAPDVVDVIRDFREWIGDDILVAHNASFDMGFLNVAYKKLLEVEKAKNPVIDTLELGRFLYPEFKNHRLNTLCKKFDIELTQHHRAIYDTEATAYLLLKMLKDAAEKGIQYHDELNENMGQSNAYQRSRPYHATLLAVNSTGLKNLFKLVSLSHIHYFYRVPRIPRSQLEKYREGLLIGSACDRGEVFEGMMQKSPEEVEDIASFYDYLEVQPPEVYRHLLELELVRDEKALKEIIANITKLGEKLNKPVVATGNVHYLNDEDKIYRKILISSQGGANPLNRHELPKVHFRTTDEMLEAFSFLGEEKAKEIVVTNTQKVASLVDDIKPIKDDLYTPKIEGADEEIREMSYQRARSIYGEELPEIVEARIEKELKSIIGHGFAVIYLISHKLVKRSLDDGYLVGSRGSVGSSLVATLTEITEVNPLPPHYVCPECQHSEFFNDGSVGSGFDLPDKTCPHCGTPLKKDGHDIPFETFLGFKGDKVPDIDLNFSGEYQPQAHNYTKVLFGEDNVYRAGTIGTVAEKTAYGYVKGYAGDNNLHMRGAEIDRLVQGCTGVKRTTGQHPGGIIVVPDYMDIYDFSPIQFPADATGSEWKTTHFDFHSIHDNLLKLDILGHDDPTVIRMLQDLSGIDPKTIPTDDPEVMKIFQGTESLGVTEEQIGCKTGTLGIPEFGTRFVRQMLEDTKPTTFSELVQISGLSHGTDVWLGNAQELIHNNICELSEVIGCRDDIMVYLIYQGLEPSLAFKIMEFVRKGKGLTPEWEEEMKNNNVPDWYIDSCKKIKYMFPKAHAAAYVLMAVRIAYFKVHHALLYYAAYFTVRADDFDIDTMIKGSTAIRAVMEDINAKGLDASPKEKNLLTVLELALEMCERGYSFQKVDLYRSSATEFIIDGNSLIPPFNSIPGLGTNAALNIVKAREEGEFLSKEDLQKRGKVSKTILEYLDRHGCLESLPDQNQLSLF

The target in the assay is DNA polymerase III PolC-type (Bacillus subtilis (strain 168)) (UniProt P13267). In words: qHTS Validation Assay for the Inhibitors of DNA Replication in Gram-Positive Bacteria (AID 485295).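 Further: reconstituted holoenzyme with PolC plus beta clamp SSB and primase.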 To be noted: Gram-positive bacterial DNA replication assay; series mostly up to 57.1 µM. As for the experimental part:
B Subtilis DNA polymerase III holoenzyme complex was assayed for DNA production by fluorescent detection of the double-stranded DNA product with PicoGreen dye. The holoenzyme complex was reconstituted from the following purified protein components: DNA Polymerase III, beta subunit processivity factor, SSB single-stranded DNA binding protein, and Primase. Single-stranded, circular M13Gori was used as a substrate with dNTPs and NTPs also supplied to the substrate reagent. Compounds from the NCGC collection were incubated with the holoenzyme mixture for […] at room temperature to allow binding to occur, and then the reaction was started by the addition of substrate. After 30 min incubation at room temperature, PicoGreen solution containing EDTA was added to stop the reaction and to visualize the double-stranded DNA produced. Reaction progress was measured in a ViewLux CCD imager in fluorescence intensity mode by using 480 nm excitation and 540 nm emission filter set.
1. Thaw screening compounds.
2. Label assay plates. Prepare pipette tips, reagent reservoirs, buffers and controls.
1. Thaw Enzymes, DNA template, Nucleotides and PicoGreen dye concentrate. Thawed enzymes are stable on ice for ~1
week. Other thawed components are stable indefinitely.
2. Prepare sufficient quantities of Enzyme, Substrate and PicoGreen Quench mixes (according to Table II). For the number of
compound plates being screened.
3. Ensure that the tip wash station reservoirs have clean water and turn on recirculating chiller so that the chilled deck position
1. Load 2 uL of EDTA controls (250 mM, Background, 100 % inhibition) and 2 uL of DMSO controls (Negative control, 0%
inhibition) in the screening plates (flat-bottomed black 384-well polypropylene, Greiner Bio-one).
2. Place Enzyme mix reservoir on the chiller position of the liquid handler deck. Make sure that chiller will maintain
temperature of Enzyme mix at 4degC. Substrate mix and PicoGreen Quench can be stored at room temp.
3. Program liquid handling robotics to dispense 18 uL of Enzyme mix into assay plates. Wash tips.
4. Aspirate and dispense 2 uL of compound from compound plates, mix and Incubate at room temperature for 10 minutes.
5. Aspirate 5 ul of Substrate mix, dispense into assay plates and mix by pipetting. Wash tips.
6. Incubate at room temperature (21 +/- 1 deg C) for 20 minutes.
7. Quench reactions by addition of 25 uL PicoGreen Quench mix and mix by pipetting (using HTS robotics or bulk reagent
dispenser such as a Multidrop or uFill). Keep plates in the dark or stacked until ready to read fluorescence.
8. Read fluorescence intensity of plates on plate reader using "Fluorescein (Ex 485 nm/ Em 535 nm, 0.1s)" setting.
A general note: In qHTS, concentration-response curves come from the screen itself.
Turning to `Clc1ccc(N2CCN(Cc3c[nH]c4ncccc34)CC2)cc1`, the Potency entry was “inactive”. To `NC[C@@H]1O[C@H](C23CC4CC(CC(C4)C2)C3)Cc2c1ccc(O)c2O` belongs “inactive”.

In the case of `OC[C@H]1O[C@@H](n2cnc3c(Nc4ccccc4)ncnc32)[C@H](O)[C@@H]1O`, the Potency entry was “inactive”. To `CN(C)CCC(c1ccc(Cl)cc1)c1ccccn1` (stereo not given) belongs “inactive”.

Turning to `CCN1/C(=C/C(C)=O)Sc2ccc(OC)cc21`, the Potency entry is “inactive”. For the molecule `NC(=O)C1=CN(C2OC(COP(=O)(O)OP(=O)(O)OC[C@H]3O[C@@H](n4cnc5c(N)ncnc54)[C@H](OP(=O)(O)O)[C@@H]3O)C(O)C2O)C=CC1` (stereo not given in full), the Potency result was “inactive”. As for `c1cnc2c(c1)ccc1cccnc12`, the Potency result is “inactive”. Consider `CNc1ncnc2c1ncn2[C@@H]1O[C@H](CO)[C@@H](O)[C@H]1O`, for which the Potency entry is “inactive”. To `Oc1cc2c(cc1O)CN(C(=S)NCCc1ccc(Cl)cc1)CCC2` belongs “inactive”; to `CNC(=O)[C@H]1O[C@@H](n2cnc3c(NCc4ccc(N)cc4)ncnc32)[C@H](O)[C@@H]1O`, “inactive”; to `O=C1NC(O)=NC1(c1ccccc1)c1ccccc1`, “inactive”. For the molecule `O=C(O)CCCC[C@@H]1CCSS1`, the Potency entry was “inactive”. As for `COc1cc(C(O)CO)ccc1OS(=O)(=O)O` (stereo not given), the entry is “inactive”; as for `CC(=O)/C=C1\C(=O)N(C)c2ccccc21`, “inactive”; as for `O=C(O)c1cc(=O)c2c(Cl)cc(Cl)cc2[nH]1`, “inactive”. Turning to `O=C(c1ccc(OCCCc2cnc[nH]2)cc1)C1CC1`, the Potency result is “inactive”. To `COC(=O)c1c(C)[nH]c(C)c1C(=O)c1ccccc1Cc1ccccc1` belongs “inactive”. Regarding `CN(C)c1nc(N)c(C(=O)N=C(N)N)nc1Cl`, the Potency result is “inactive”. Consider `Cc1nc2sccn2c(=O)c1CCN1CCC(=C(c2ccccc2)c2ccc(F)cc2)CC1`, for which the Potency entry was “inactive”. To `COc1ccccc1CNCCCCCCNCCCCCCCCNCCCCCCNCc1ccccc1OC` belongs “inactive”; to `OC[C@H]1O[C@@H](n2cnc3c(NC4CCCC4)ncnc32)[C@H](O)[C@@H]1O`, “inactive”. To `C[N+]1(C)C2CC(OC(=O)[C@H](CO)c3ccccc3)CC1C1OC12` (stereo not given in full) belongs “inactive”; to `CC(C)(C=O)Cc1cc(C(C)(C)C)c(O)c(C(C)(C)C)c1`, “inactive”; to `Cc1ccccc1CNc1ncnc2c1ncn2C1OC(CO)C(O)C1O` (stereo not given), “inactive”. Turning to `O=Nc1ccc2oc(=O)ccc2c1`, the Potency entry is “inactive”. As for `CCCCCCCCCCCCCCCC(=O)OC(CC(=O)O)C[N+](C)(C)C` (stereo not given), the entry is “inactive”.

For `NCCCS(=O)(=O)O`, the Potency entry was “inactive”. In the case of `Nc1nc(Nc2ccccc2)nc2c1ncn2[C@@H]1O[C@H](CO)[C@@H](O)[C@H]1O`, the Potency entry is “inactive”. To `O=[N+]([O-])c1ccc(CSc2ncnc3c2ncn3[C@@H]2O[C@H](CO)[C@@H](O)[C@H]2O)cc1` belongs “inactive”; to `C=C[C@@H]1CN2CC[C@@H]1C[C@H]2[C@H](O)c1ccnc2ccc(OC)cc12`, “inactive”; to `COc1cccc(C(=O)NCCN2CCN(c3ccc(Cl)cc3)CC2)c1`, “inactive”. To `CCCCCCCCCCCCCCCCCC(=O)OC(CC(=O)O)C[N+](C)(C)C` (stereo not given) belongs “inactive”; to `Cn1ncc(S(=O)(=O)Cc2ccccc2)c(Br)c1=O`, “inactive”; to `CN1[C@@H](CC(=O)c2ccccc2)CCC[C@H]1C[C@H](O)c1ccccc1`, “inactive”. As for `CN(C)CCCO[C@@H]1[C@H]2OC(C)(C)O[C@H]2O[C@@H]1[C@H](O)CO`, the entry is “inactive”; as for `CN(C)c1nc2c(Br)c(Br)c(Br)c(Br)c2[nH]1`, “inactive”; as for `CN(C)c1ccc(/C=C2\C(=O)Nc3ccccc32)cc1`, “inactive”. Consider `O=c1[nH]c2cc(Cl)c(Cl)cc2[nH]c1=O`, for which the Potency result is “inactive”. To `C=CC(=O)c1ccc(CCCCCC)cc1` belongs “inactive”; to `O=C(O)[C@@H]1C[C@H](C(=O)O)N1`, “inactive”.

(Values after PubChem BioAssay (NCATS).)
